Test [1] addresses T1, Serine/threonine-protein kinase D2 (Homo sapiens) (UniProt Q9BZL6).
T1 sequence (whole entry): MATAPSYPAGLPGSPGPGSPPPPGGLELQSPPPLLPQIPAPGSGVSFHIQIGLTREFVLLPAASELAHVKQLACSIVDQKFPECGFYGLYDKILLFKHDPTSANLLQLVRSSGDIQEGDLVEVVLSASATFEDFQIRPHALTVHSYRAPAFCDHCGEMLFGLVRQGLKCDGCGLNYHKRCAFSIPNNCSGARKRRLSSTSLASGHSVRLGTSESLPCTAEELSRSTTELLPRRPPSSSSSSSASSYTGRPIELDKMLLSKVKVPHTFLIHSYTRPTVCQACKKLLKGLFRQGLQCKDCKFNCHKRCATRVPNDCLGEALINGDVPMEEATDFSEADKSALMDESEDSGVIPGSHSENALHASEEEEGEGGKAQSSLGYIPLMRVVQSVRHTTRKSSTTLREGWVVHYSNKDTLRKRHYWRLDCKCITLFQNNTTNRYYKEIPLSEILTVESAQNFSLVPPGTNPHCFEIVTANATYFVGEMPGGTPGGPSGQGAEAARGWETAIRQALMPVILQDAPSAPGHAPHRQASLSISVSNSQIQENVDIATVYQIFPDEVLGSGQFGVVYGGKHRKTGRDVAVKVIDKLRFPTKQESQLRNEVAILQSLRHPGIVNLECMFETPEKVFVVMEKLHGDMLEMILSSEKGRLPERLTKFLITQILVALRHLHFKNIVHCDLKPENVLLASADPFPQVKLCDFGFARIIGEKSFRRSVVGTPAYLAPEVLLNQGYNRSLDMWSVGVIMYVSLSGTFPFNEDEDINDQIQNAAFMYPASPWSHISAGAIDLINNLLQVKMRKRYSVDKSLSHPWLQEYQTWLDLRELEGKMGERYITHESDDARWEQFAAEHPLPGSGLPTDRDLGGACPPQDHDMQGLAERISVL
Conditions: at 1 µM.

Test [2] addresses T2, Serine/threonine-protein kinase D3 (Homo sapiens) (UniProt O94806).
T2 sequence (whole entry): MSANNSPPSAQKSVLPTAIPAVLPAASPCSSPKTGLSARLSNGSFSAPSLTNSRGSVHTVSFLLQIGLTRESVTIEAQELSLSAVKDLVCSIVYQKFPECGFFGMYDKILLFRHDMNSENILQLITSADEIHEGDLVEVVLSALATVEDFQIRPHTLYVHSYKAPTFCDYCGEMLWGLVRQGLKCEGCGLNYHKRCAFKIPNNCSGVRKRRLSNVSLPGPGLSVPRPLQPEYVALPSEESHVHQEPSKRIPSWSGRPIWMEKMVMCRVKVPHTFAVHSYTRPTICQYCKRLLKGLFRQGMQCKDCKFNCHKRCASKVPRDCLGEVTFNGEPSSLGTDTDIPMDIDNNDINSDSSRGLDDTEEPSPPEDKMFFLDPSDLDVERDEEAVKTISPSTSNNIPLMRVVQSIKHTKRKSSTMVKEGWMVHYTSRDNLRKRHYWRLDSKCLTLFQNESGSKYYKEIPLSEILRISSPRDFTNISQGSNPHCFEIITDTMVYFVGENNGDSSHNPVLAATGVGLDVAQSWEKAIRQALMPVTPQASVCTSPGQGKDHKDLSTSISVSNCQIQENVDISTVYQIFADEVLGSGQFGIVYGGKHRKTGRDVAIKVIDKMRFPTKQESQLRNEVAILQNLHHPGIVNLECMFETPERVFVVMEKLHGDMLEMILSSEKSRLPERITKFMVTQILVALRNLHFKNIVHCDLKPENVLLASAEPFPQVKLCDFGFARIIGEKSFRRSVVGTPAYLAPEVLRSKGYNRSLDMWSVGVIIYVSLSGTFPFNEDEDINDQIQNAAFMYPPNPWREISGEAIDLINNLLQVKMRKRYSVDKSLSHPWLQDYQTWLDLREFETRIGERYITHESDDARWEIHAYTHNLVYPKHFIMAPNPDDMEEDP
The note with it: at 0.1 µM.

Test [3] addresses T2, Serine/threonine-protein kinase D3 (Homo sapiens). The note with it: at 1 µM.
The target in test [4] is T3, cGMP-dependent protein kinase 1 (Homo sapiens) (UniProt Q13976).
T3 sequence (whole entry): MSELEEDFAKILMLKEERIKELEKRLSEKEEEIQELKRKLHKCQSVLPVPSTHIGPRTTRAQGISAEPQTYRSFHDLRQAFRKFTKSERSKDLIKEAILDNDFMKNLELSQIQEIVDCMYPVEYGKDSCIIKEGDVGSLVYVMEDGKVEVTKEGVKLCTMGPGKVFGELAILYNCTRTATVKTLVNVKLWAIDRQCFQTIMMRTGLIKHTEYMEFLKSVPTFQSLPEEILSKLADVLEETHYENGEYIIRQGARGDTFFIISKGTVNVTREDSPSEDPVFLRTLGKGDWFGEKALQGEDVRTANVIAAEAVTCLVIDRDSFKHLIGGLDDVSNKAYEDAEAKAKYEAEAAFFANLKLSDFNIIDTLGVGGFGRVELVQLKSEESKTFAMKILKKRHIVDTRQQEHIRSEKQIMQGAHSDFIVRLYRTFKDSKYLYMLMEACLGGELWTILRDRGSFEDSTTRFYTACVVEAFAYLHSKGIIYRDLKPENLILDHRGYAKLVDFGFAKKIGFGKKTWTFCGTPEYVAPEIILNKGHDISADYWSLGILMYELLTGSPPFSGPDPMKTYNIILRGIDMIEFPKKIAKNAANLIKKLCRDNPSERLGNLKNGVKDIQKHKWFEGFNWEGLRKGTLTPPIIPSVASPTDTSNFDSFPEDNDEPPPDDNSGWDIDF
Conditions: at 0.1 µM.

The target in test [5] is T3, cGMP-dependent protein kinase 1 (Homo sapiens). The note with it: at 1 µM.
The target in test [6] is T4, cGMP-dependent protein kinase 2 (Homo sapiens) (UniProt Q13237).
T4 sequence (whole entry): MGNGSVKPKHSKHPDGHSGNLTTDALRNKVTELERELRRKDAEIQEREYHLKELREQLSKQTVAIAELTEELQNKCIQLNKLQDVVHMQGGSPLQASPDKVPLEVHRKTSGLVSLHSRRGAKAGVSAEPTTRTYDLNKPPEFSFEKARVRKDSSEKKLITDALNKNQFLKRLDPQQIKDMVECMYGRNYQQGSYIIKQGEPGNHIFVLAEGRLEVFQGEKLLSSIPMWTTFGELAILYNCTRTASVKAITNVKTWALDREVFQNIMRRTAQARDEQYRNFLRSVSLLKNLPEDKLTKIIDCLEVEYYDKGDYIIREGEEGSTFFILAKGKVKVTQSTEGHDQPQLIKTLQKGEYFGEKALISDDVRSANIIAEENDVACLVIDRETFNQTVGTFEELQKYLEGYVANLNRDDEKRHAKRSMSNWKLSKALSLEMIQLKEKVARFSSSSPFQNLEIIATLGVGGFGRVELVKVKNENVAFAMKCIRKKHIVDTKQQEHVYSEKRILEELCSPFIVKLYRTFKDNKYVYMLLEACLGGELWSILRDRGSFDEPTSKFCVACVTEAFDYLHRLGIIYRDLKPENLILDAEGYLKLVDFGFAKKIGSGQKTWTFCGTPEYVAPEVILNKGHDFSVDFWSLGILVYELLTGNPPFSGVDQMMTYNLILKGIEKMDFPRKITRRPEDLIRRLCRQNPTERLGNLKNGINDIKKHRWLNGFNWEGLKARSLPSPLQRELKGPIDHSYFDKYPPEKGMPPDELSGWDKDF
Conditions: at 0.1 µM.

Test [7] has as its target T4, cGMP-dependent protein kinase 2 (Homo sapiens). The note with it: at 1 µM.
Test [8] has as its target T5, cAMP-dependent protein kinase catalytic subunit PRKX (Homo sapiens) (UniProt P51817).
T5 sequence (whole entry): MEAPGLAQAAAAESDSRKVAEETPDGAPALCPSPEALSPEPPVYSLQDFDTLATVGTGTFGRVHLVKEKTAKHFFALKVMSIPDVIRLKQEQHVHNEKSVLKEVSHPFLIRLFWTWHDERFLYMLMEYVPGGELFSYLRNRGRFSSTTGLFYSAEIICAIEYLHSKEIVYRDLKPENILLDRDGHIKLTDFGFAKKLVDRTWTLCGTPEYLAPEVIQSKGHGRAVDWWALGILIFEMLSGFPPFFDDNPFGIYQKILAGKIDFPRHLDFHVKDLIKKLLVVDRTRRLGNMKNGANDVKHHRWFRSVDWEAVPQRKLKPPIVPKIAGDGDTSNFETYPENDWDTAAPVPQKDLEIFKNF
The note with it: at 0.1 µM.

For test [9], the target named is T5, cAMP-dependent protein kinase catalytic subunit PRKX (Homo sapiens). The note with it: at 1 µM.
In test [10] the target is Rho-associated protein kinase 1 (Homo sapiens) (UniProt Q13464). The note with it: at 0.1 µM.
Test [11] has the same target. The note with it: at 1 µM.
Test [12] has as its target Rho-associated protein kinase 2 (Homo sapiens) (UniProt O75116). Conditions: at 0.1 µM.
The target is the same in test [13]. The note with it: at 1 µM.
Test [14] addresses Ribosomal protein S6 kinase alpha-1 (Homo sapiens) (UniProt Q15418). Conditions: at 0.1 µM.
For test [15] the target is unchanged. Conditions: at 1 µM.
For test [16], the target named is Ribosomal protein S6 kinase alpha-3 (Homo sapiens) (UniProt P51812). The note with it: at 0.1 µM.
Test [17] has the same target. The note with it: at 1 µM.
Test [18] addresses Ribosomal protein S6 kinase alpha-2 (Homo sapiens) (UniProt Q15349). Conditions: at 0.1 µM.
Test [19] shares this target. Conditions: at 1 µM.
The target of test [20] is Ribosomal protein S6 kinase alpha-6 (Homo sapiens) (UniProt Q9UK32). The note with it: at 0.1 µM.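 Further: reported value is the mean inhibition of RSK4, from the GSK PKIS kinase inhibitor screen.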
Chain of Ribosomal protein S6 kinase alpha-6 (Homo sapiens) (Q9UK32 whole entry): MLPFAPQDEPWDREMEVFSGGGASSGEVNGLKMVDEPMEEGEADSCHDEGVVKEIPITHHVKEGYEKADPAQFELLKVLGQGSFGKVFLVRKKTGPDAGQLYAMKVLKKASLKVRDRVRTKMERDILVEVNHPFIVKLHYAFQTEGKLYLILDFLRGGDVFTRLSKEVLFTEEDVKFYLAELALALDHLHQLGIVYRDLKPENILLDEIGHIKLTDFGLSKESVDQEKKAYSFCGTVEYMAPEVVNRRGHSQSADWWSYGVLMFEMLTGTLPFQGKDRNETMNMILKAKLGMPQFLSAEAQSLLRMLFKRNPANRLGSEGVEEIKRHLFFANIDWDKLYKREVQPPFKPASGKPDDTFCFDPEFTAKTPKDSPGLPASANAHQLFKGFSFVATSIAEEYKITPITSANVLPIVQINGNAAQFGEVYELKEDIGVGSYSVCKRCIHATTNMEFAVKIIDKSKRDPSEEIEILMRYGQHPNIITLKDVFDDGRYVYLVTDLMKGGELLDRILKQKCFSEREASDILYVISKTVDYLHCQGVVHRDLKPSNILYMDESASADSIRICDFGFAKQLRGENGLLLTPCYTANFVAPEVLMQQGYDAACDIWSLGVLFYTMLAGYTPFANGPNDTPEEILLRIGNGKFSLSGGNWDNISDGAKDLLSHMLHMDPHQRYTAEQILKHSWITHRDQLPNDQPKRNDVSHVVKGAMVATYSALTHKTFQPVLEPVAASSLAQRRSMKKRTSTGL

Chain of Ribosomal protein S6 kinase alpha-1 (Homo sapiens) (Q15418 whole entry): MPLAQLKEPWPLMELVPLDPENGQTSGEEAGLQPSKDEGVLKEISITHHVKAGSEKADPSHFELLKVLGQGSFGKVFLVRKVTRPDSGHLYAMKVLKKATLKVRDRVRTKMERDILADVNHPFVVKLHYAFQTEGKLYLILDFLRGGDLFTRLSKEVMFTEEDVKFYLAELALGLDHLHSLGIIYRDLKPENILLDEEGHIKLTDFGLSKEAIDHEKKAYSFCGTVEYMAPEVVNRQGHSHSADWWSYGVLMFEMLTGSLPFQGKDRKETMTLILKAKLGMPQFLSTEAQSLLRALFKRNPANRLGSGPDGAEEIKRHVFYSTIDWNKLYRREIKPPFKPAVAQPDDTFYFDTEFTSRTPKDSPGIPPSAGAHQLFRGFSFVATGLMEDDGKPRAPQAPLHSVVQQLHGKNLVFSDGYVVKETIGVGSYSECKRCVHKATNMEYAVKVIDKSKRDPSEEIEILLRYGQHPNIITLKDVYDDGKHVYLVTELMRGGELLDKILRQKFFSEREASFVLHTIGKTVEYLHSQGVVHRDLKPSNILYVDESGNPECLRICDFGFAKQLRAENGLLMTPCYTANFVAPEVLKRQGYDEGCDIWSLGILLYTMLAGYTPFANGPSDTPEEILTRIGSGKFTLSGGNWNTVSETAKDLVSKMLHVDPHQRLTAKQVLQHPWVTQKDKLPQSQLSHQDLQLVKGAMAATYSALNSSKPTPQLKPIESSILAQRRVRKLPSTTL
Chain of Ribosomal protein S6 kinase alpha-3 (Homo sapiens) (P51812 whole entry): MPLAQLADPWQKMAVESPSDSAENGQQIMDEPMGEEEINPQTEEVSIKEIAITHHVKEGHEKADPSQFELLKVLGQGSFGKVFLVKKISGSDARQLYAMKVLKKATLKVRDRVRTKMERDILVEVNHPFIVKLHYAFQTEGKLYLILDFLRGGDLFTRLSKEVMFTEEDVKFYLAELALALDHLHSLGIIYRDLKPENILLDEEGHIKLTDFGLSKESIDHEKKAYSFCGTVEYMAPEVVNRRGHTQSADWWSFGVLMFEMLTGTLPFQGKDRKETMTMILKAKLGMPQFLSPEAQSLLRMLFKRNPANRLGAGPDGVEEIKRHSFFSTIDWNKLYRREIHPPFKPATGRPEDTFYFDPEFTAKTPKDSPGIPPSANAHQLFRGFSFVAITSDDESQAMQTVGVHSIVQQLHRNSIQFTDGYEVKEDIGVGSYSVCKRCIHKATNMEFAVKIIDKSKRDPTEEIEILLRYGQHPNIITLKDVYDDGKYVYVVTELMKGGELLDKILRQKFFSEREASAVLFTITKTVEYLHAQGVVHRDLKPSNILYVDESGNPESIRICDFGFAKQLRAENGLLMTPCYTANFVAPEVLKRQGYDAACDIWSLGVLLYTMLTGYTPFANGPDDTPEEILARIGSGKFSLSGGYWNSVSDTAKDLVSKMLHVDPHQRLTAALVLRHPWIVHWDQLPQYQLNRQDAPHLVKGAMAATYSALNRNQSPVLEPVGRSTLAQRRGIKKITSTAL
Chain of Ribosomal protein S6 kinase alpha-2 (Homo sapiens) (Q15349 whole entry): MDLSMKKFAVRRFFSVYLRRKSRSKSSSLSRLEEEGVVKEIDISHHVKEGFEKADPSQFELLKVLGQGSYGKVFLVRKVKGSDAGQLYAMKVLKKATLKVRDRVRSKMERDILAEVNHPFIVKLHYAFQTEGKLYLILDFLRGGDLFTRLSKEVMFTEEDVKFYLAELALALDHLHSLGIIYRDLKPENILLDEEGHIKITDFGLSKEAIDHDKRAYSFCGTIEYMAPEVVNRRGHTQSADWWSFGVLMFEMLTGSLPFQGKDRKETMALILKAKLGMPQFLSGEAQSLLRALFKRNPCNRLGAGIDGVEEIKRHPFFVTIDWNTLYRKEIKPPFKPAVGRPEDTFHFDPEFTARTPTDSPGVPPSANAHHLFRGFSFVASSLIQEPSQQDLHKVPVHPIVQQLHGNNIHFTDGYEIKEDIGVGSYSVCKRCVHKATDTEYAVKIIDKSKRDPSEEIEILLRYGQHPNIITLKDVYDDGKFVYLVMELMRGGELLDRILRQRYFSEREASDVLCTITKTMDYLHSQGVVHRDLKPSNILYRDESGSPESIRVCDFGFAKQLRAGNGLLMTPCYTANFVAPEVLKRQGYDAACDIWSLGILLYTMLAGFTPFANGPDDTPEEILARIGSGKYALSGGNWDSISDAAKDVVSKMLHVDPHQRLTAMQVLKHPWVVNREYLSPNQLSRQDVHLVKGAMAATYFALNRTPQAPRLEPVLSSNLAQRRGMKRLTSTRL
Chain of Rho-associated protein kinase 1 (Homo sapiens) (Q13464 2-1354 limits assumed): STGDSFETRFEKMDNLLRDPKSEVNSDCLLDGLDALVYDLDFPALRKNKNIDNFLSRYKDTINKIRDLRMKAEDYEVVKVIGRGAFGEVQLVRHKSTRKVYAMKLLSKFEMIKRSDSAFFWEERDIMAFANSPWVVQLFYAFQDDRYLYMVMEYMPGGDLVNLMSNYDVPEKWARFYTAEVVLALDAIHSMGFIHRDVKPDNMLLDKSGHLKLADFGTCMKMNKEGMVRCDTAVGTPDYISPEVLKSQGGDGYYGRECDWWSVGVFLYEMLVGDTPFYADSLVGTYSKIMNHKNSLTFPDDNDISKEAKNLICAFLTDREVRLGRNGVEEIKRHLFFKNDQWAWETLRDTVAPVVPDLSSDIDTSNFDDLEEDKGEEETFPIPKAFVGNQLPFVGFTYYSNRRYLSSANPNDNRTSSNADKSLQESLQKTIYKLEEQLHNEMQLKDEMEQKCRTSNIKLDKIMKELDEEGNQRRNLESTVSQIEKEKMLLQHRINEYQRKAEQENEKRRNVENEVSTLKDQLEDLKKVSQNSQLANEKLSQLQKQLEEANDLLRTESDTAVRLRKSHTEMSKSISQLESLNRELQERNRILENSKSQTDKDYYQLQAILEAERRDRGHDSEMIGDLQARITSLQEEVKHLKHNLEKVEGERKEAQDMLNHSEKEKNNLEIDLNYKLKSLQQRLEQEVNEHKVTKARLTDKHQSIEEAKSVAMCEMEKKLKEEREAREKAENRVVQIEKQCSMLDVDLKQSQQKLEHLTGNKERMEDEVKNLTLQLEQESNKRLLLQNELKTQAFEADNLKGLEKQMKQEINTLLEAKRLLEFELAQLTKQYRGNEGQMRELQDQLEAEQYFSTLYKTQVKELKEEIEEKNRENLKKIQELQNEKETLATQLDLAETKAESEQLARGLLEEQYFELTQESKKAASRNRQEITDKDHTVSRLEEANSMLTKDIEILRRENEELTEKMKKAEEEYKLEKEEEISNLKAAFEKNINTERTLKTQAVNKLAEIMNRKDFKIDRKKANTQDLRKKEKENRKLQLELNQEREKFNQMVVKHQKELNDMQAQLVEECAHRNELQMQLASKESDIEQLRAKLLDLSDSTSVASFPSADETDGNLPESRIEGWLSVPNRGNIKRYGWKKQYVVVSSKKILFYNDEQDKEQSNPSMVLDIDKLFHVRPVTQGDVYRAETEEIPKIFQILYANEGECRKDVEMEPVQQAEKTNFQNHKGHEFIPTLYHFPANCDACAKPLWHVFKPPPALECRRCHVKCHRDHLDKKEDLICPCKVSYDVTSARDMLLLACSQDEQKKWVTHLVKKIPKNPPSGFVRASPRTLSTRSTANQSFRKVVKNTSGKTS

As to `Nc1ncnc2occ(-c3ccc(NC(=O)Nc4cccc(C(F)(F)F)c4)cc3)c12`, the inhibition (as a rule, the drop in the measured response relative to a control, in per cent) in test [1] is 4.09%; in test [2], 5.37%; in [3], 5.91%; in test [4], 3.04%; in [5] it was 1.94%; in test [6], 2.46%. For the same molecule, the inhibition in test [7] amounted to 3.85%; in [8], 1.94%; in [9], 3.42%; in test [10] it was 4.04%; in test [11], 19%; in [12], 11.1%. Besides, the inhibition in [13] turned out to be 46.9%; in [14], 4.59%; in [15] it was 33.8%; in [16], 2.15%; in test [17] it was 26.1%; in test [18] it was 7.44%. Further, the results for the inhibition in test [19] and in test [20] were 52.9% and -0.29%, respectively.
Turning to `CCCN1CCC=C(c2ccc(Nc3nc(Nc4ccccc4C(N)=O)c4cc[nH]c4n3)c(C)c2)C1`, the inhibition in test [1] worked out at 68.5%; in test [2], 18.8%; in test [3], 61.7%; in [4], 4.43%; in [5], 18.8%; in [6], 5.72%. The inhibition in test [7] amounted to 31.8%; in [8] it was 2.31%; in [9], 2.1%; in [10] it was 2.33%; in [11] it was 8.96%; in [12], 2.53%. In addition, the inhibition in test [13] was 12.8%; in test [14], 19.8%; in test [15], 54.6%; in [16] it was 9.39%; in [17], 39.4%; in test [18], 3.72%. The inhibition came to 19.2% in test [19] and 11.7% in test [20].
Turning to `O=C1NC(=O)C(c2cccc(Cl)c2)=C1Nc1ccc(O)c(Cl)c1`, the inhibition in test [1] amounted to 3.16%; in test [2], 0.75%; in [3], 1.47%; in test [4], 0.66%; in test [5] it was 2.21%; in [6], 1.23%. The inhibition in test [7] is 5.33%; in [8] it was -0.43%; in test [9] it was -1.53%; in test [10] it was 0.21%; in test [11] it was 0.49%; in test [12] it was -0.28%. Also, the inhibition in test [13] was -2.05%; in test [14], 1.2%; in test [15], 7.59%; in [16], 1.93%; in [17] it was 14.1%; in test [18], 3.16%. Also, the inhibition in test [19] was determined as 19.8%; in test [20] it was 3.63%.
On to `COc1cc2c(cc1Nc1nc(N3CCc4ccccc43)c3cc[nH]c3n1)N(C(=O)CN(C)C)CC2`, for which the inhibition amounted to 3.6% in test [1]; 1.51% in test [2]; 4.37% in test [3]; 2.84% in test [4]; 2.75% in [5]; 2.18% in test [6]. Moreover, the inhibition in test [7] is 2.75%; in test [8], 0.6%; in test [9], -1.42%; in test [10], 0.33%; in test [11], 1.14%; in [12], 0.55%. In addition, the inhibition in test [13] is -1.46%; in test [14], 0.16%; in test [15], 0.41%; in test [16] it was 0.21%; in test [17] it was -1.32%; in test [18] it was 0.86%. Moreover, the inhibition was determined as 0.48% in test [19] and 1.57% in test [20].

The record behind these values is ChEMBL document CHEMBL1961873, “Compounds: GSK PKIS; Assays: Nanosyn kinase panel” (2012).
